Consider 40 compounds from ChEMBL document CHEMBL3988442, “University of Dundee, Small-Polar-MMV Screening Library” (2021).

The test concerns the target T1, Tyrosyl-tRNA synthetase, putative (Trypanosoma cruzi (strain CL Brener)) (UniProt Q4DSP6).
T1 sequence (whole entry): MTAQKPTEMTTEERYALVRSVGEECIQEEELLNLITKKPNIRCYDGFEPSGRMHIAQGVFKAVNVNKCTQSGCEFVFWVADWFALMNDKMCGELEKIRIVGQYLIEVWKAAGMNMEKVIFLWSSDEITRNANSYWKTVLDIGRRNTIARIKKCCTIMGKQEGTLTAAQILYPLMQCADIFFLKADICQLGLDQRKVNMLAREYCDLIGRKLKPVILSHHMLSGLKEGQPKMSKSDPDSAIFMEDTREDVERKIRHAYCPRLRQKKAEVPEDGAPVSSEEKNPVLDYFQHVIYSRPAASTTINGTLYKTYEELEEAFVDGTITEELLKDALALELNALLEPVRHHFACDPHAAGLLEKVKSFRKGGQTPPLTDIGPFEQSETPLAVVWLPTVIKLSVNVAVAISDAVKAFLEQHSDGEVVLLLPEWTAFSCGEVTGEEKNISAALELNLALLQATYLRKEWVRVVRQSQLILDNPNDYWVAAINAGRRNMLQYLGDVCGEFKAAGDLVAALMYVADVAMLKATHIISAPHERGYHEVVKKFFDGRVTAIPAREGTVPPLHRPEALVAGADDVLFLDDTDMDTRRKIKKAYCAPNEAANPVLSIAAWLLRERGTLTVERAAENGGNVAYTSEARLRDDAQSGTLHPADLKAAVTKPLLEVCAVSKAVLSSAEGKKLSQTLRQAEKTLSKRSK
The test can be described thus: Trypanosoma cruzi tyrosyl tRNA synthetase (TcYRS) SOP. More on the design: scale not given: direction of the effect not stated beside the values. Particulars: 30 µM. It counts as functional.
For `CC(c1ccco1)N(C)Cc1nc2c(cnn2C)c(=O)[nH]1` (stereo not given), the Percent Effect came to 28.1%.

Take `CCn1nc(C)c2nnn(CC(=O)Nc3cccc(Cl)c3)c(=O)c21`: the Percent Effect stood at 7.69%.

With `CCCC(=O)NCc1cc(Br)c(OC)c(OC)c1`, the Percent Effect was determined as 13.6%.

Consider `CC(=O)N(C)CC(=O)Nc1cccc(N2CCN(CC3CC3)CC2)c1`, for which the Percent Effect amounted to 11.1%.

For `CS(=O)(=O)N1CC[C@H]2[C@H](C[C@@H](Cn3cncn3)N2CC2CC2)C1`, the Percent Effect is 6.17%.

Turning to `COc1ccnc(N2CCN(C(=O)CN3CCCC3=O)CC2)n1`, the Percent Effect worked out at 25.9%.

As for `Cc1cc(C)n(CC2CCCCN2Cc2cscn2)n1` (stereo not given), the Percent Effect was 11.8%.

In the case of `O=C(CC1CCCC1)N1CCCC(c2n[nH]c3nccnc23)C1` (stereo not given), the Percent Effect was found to be 16.9%.

Regarding `CCc1ccc(CN2CC[C@H]3C[C@H](c4nnc(C)[nH]4)O[C@@H]3C2)o1`, the Percent Effect is -1.24%.

For the compound `CN(C)CCNC(=O)c1cc(-c2cnc(N3CCCC3)nc2)cn1C`, the Percent Effect is -6.41%.

`Cc1cnn(CCNCc2ccccc2C#N)c1`: the Percent Effect was -1.22%.

With `Cc1ccc(CN2CCC3(C2)C(=O)N(CC(C)C)c2ccccc23)s1` (stereo not given), the Percent Effect was 13.4%.

As for `NC(=O)Nc1cccc(Oc2ccccn2)c1`, the Percent Effect stood at 2.6%.

Consider `CC(CNC(=O)Nc1cn[nH]c1)N1CCc2ccccc2C1` (stereo not given), for which the Percent Effect stood at 21.2%.

In the case of `O=C(CCc1ccc(Br)cc1F)NS(=O)(=O)c1ccc2c(c1)OCCO2`, the Percent Effect is -17.7%.

Regarding `CC(NC(N)=O)C(=O)N1CCCN(Cc2nccn2C(C)C)CC1` (stereo not given), the Percent Effect turned out to be 2.53%.

On to `CN1Cc2c(C(=O)Nc3cccnc3)ncn2-c2ccccc2S1(=O)=O`, for which the Percent Effect was found to be 6.17%.

As to `CN(C(=O)NCCCN1CCCC1)C1CCN(c2ccccc2)C1=O` (stereo not given), the Percent Effect was 12.2%.

Turning to `CCSCCC(=O)Nc1ncn(Cc2cccnc2)n1`, the Percent Effect is 13.6%.

Regarding `CNC(=O)[C@@]12CCO[C@@H]1CCN(S(=O)(=O)c1cccc(C)c1)C2`, the Percent Effect was 12.8%.

For the compound `CCC1CN(CC(=O)Nc2sccc2C#N)CCO1` (stereo not given), the Percent Effect is 9.76%.

`CCn1c(C(=O)N2CCN(CC(C)O)CC2)cc2ccccc21` (stereo not given): the Percent Effect is 21.9%.

As to `O=C(NCCCN1CCCC1)c1n[nH]c(=O)c2ccccc12`, the Percent Effect amounted to 12.2%.

Turning to `COCC1CCCN(C(=O)c2cc(Cn3ccc4ccccc43)[nH]n2)C1` (stereo not given), the Percent Effect is 18.5%.

Consider `CC(C)S(=O)(=O)NCC1CCCN(C(=O)c2ccc3c(c2)CCC3)C1` (stereo not given), for which the Percent Effect came out at 7.5%.

`N#Cc1c(F)cccc1N1CCC(NS(=O)(=O)c2cccs2)CC1`: the Percent Effect is -20%.

For the compound `CNc1nc2c(c(C(=O)N3CCCC3)n1)CN(Cc1nccn1C)CC2`, the Percent Effect was determined as 8.64%.

For the compound `CC(C)CCN1CN=C(NS(=O)(=O)c2ccc(F)cc2)NC1`, the Percent Effect was determined as 10.3%.

Turning to `CN(Cc1ncc(C(C)(C)C)o1)C1CCCN(c2cccnn2)C1` (stereo not given), the Percent Effect turned out to be 16.5%.

As for `Cc1nc2cc(C3CCN(Cc4cccc(F)c4F)C3)nn2c(O)c1C` (stereo not given), the Percent Effect is 11.7%.

As for `CCS(=O)(=O)CCN1CCCC1c1noc(C2CC2)n1` (stereo not given), the Percent Effect was -34.2%.

`Cc1nc(Cn2nc(C3CCNCC3)n(Cc3ccccc3)c2=O)no1`: the Percent Effect stood at 4.88%.

Consider `CN(C)C(=O)COC1COC2(CCN(S(C)(=O)=O)CC2)C1` (stereo not given), for which the Percent Effect was found to be 12.8%.

Take `CCNC(=O)NC(=O)CSC(C)c1c(F)cccc1F` (stereo not given): the Percent Effect was -1.24%.

Regarding `Cn1cccc1CNC(=O)CCCc1nnc2ccccn12`, the Percent Effect worked out at 2.56%.

`Cc1cccc(CN(Cc2ccc(C)o2)C2CC(C)(C)NC(C)(C)C2)n1`: the Percent Effect was found to be 3.9%.

Regarding `Cc1ccc(C2CSCCN2C(=O)c2ccsc2)o1` (stereo not given), the Percent Effect is 6.17%.

Regarding `Cc1csc(N2CCN(C(=O)CCC(=O)c3ccc(C)s3)CC2)n1`, the Percent Effect amounted to 25.9%.

With `O=C(c1cnccn1)N1C[C@@H]2CC[C@H](C1)N(C(=O)Cc1ccsc1)C2`, the Percent Effect came out at 3.7%.

Regarding `Cc1ncsc1C(=O)N1CCCC(c2noc(C(C)C)n2)C1` (stereo not given), the Percent Effect stood at 15.4%.
